HIV Env fusion = HIV envelope-mediated fusion inhibition; HeLa-JRFL Env/CEM21 cell fusion, luciferase; inhibition, % at 12.3 µM; 360,000 compounds, 1.1% hits; AID 651610;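 active = mean replicate inhibition score of at least 50 and every replicate individually at or above 50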;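 also: 0% = plate neutral controls and 100% = maraviroc near 300 nM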
F508del corr = correctors of CFTR F508del function in bronchial epithelial cells; CFBE cells, YFP halide quenching; stimulated with forskolin plus potentiator P3; % fluorescence drop versus neutral controls; activity (quench increase), % at 7.58 µM; 350,000 compounds, 0.36% hits;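 active = mean added fluorescence quench of at least 8% versus neutral control, with both replicates also reaching 8%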;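 also: cells transiently co-express mutant CFTR-F508del with the halide-sensitive YFP; corrector assay measuring rescue of mutant channel to the surface after 24 h compound exposure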
PAX8 reporter = PAX8 transcriptional activity inhibition. RMG-I TPO-luciferase reporter, SteadyGlo, 24 h. inhibition, % at 12.6 µM. 360,000 compounds, 1.2% hits;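 active = mean replicate inhibition at least 60% with every replicate also reaching 60%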;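 also: luciferase light reporting Pax8 driven TPO promoter activity; plate controls were median of neutral control wells for no effect and mitoxantrone controls for full effect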
GSIS activator = primary screen for activators of insulin secretion dependent on glucose, INS-1E cells, GLuc reporter luminescence. INS-1E GLuc reporter insulin secretion, 2-3 h. activation, % at 16.6 µM. 370,000 compounds, 0.61% hits. AID 743287;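 active = lowest replicate activation of at least 40%, so every replicate reaches that level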;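 also: 0% = median of neutral control wells and 100% = median of IBMX positive control wells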
EWS-Fli block = blocks EWS/Fli oncoprotein-driven transcription; A673 NR0B1-luciferase reporter, viability-normalised; 350,000 compounds, 0.67% hits; AID 651661; inhibition, % at 12.6 µM;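 active = mean inhibition of at least 50% after viability correction, with every replicate also passing that limit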;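 also: firefly luciferase signal divided by Alamar Blue viability fluorescence both relative to DMSO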
PGC1a acetyl inh = lowers PGC1a acetylation signal in U2OS cells. 350,000 compounds, 0.17% hits. AlphaScreen anti-acetyl-lysine; with virally co-expressed GCN5 acetyltransferase. inhibition, % at 15.6 µM. AID 651687;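 active = every replicate shows inhibition of at least 40%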;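 also: 0% = neutral control wells and 100% = positive control wells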
The depositor's hits bear a star; ! = not active in a repeat; [ ] = remark or other dose. This is a sample that favours compounds with a hit; in the whole collection about 2.7% have one here.

How did CCCc1nc2sc3c(SCC(=O)NCc4ccco4)ncnc3c2c2c1CCC2 do in these assays?
HIV Env fusion: -25.9; GSIS activator: 61.1*; PGC1a acetyl inh: -11.6

How did C[C@H](CO)N1C[C@H](C)[C@H](CN(C)C(=O)C2CCCCC2)Oc2cc(-c3cccnc3)ccc2S1(=O)=O do in these assays?
HIV Env fusion: 15.2[16.7 µM]; F508del corr: -1.8; GSIS activator: -3.9; EWS-Fli block: 1.7; PGC1a acetyl inh: -11.3

What do the screens show for `C[C@H]1CN([C@@H](C)CO)C(=O)c2cc(NS(C)(=O)=O)ccc2O[C@@H]1CN(C)S(C)(=O)=O`?
F508del corr: 0.2; GSIS activator: 6.6; EWS-Fli block: -5.9; PGC1a acetyl inh: -3.2

Results for CCC(=O)N(C)C[C@H]1Oc2ncc(C#CCc3ccccc3)cc2C(=O)N([C@H](C)CO)C[C@@H]1C ?
HIV Env fusion: 8.0[16.7 µM]; F508del corr: -0.4; GSIS activator: -13.6; EWS-Fli block: -0.6; PGC1a acetyl inh: -10.6

Results for O=C(NCCc1c[nH]c2ccccc12)c1cc([N+](=O)[O-])cc([N+](=O)[O-])c1 ?
HIV Env fusion: -13.3; F508del corr: -3.6; PAX8 reporter: 9.3; GSIS activator: -0.6; EWS-Fli block: 13.0

What do the screens show for `Oc1ccc(C[C@H]2CN([C@@H](Cc3ccccc3)CN3CCCC3CN3C(=S)NC[C@@H]3Cc3ccccc3)C(=S)N2CC2CCCCC2)cc1` (stereo partly specified)?
HIV Env fusion: -6.4; F508del corr: -3.1; PAX8 reporter: 15.1; GSIS activator: -11.3; EWS-Fli block: 10.7

How did Cc1cc(C)nc(/N=C(\N)Nc2ccc(CC(=O)OC(C)C)cc2)n1 do in these assays?
HIV Env fusion: 67.6*; F508del corr: -0.7; PAX8 reporter: -2.6; EWS-Fli block: -1.1; PGC1a acetyl inh: 5.3

Results for C[n+]1cc2c3c(ccc2c2ccc4cc5c(cc4c21)OCO5)OCO3 ?
HIV Env fusion: 110.3*; F508del corr: -0.2; PAX8 reporter: 108.5*; EWS-Fli block: 59.0*

How did C[C@H]1CCCCO[C@@H](CN(C)C(=O)Nc2ccc(C(F)(F)F)cc2)[C@@H](C)CN([C@@H](C)CO)C(=O)c2cc(NC(=O)Nc3ccc4c(c3)OCO4)ccc2O1 do in these assays?
HIV Env fusion: 35.4[16.7 µM]; F508del corr: 8.1*; PAX8 reporter: 0.6; GSIS activator: -30.9; EWS-Fli block: -38.9; PGC1a acetyl inh: -7.2

What do the screens show for `CO[C@@H]1CN(C)C(=O)c2ccc(NC(=O)c3cccc(Oc4ccccc4)c3)cc2OC[C@H](C)NC[C@H]1C`?
HIV Env fusion: 17.6[16.7 µM]; F508del corr: -0.2; PAX8 reporter: 31.4; GSIS activator: 8.0; EWS-Fli block: 69.9*; PGC1a acetyl inh: -20.6

How did CCOC(=O)C(=Cc1cc(=O)c(OC)co1)C(=O)OCC do in these assays?
HIV Env fusion: -246.3; PAX8 reporter: 22.4; GSIS activator: -6.6; EWS-Fli block: 70.1*

Results for CCNC(=O)Nc1ccc2c(c1)C(=O)N(C)[C@@H]1CC[C@H](CC(=O)NCc3ccc(F)cc3)O[C@H]1CO2 ?
HIV Env fusion: 12.9[16.7 µM]; F508del corr: 2.8; PAX8 reporter: -3.3; GSIS activator: 2.9; EWS-Fli block: 4.5; PGC1a acetyl inh: -0.3

How did NS(=O)(=O)c1ccc(NC(=S)N2CCN(c3ccc(Cl)c(Cl)c3)CC2)cc1 do in these assays?
HIV Env fusion: inconclusive; PAX8 reporter: 47.8; GSIS activator: 108.3*; PGC1a acetyl inh: -3.6

What do the screens show for `CCOC(=O)c1cnc(SCC(=O)OCC(=O)NC2CCS(=O)(=O)C2)nc1N` (stereo unspecified)?
HIV Env fusion: 6.2; F508del corr: -1.8; PAX8 reporter: 3.4; GSIS activator: 42.5*; EWS-Fli block: 1.2; PGC1a acetyl inh: -7.2

How did Cc1noc(C)c1S(=O)(=O)N(C)C[C@@H]1OCCCC[C@H](C)Oc2ccc(NC(=O)C3CCCCC3)cc2C(=O)N([C@@H](C)CO)C[C@H]1C do in these assays?
HIV Env fusion: -0.6[16.7 µM]; F508del corr: 0.5; PAX8 reporter: 13.3; GSIS activator: -7.1; EWS-Fli block: 10.0; PGC1a acetyl inh: -6.0

How did CC(NC(=O)C1CCCN1S(=O)(=O)c1ccc2c(c1)n(C)c(=O)c(=O)n2C)c1ccccc1 (stereo unspecified) do in these assays?
HIV Env fusion: 3.6; F508del corr: -2.7; PAX8 reporter: 15.3; GSIS activator: 54.0*; EWS-Fli block: -1.6; PGC1a acetyl inh: 4.5

How did O=C(NCc1ccccc1Cl)[C@@H]1[C@@H](CO)[C@@H]2Cn3c(cccc3=O)[C@@H]2N1C(=O)C1CCCC1 do in these assays?
F508del corr: -0.1; GSIS activator: 6.6; EWS-Fli block: -1.9

Results for c1ccc(CCN2CCN=C2Nc2ccccc2)cc1 ?
HIV Env fusion: -6.1; F508del corr: -0.6; PAX8 reporter: -2.3; GSIS activator: 42.5*; EWS-Fli block: -3.3; PGC1a acetyl inh: 11.6

Results for Cc1nn(S(=O)(=O)c2ccccc2)c(C)c1Sc1ccc([N+](=O)[O-])cc1 ?
GSIS activator: -21.5; PGC1a acetyl inh: -25.1

Results for N#C[C@@H]1[C@H](c2ccccc2-c2cccc(F)c2)[C@H](CO)N1C(=O)NC1CCCCC1 ?
F508del corr: -4.3; GSIS activator: -8.6; EWS-Fli block: 5.3; PGC1a acetyl inh: -12.7

Results for C[C@H]1CN([C@@H](C)CO)C(=O)c2cccc(NC(=O)NC3CCCCC3)c2O[C@H]1CN(C)S(=O)(=O)c1ccc(Cl)cc1 ?
F508del corr: -2.3; PAX8 reporter: 72.1*; GSIS activator: -12.6; EWS-Fli block: 24.3; PGC1a acetyl inh: 19.7

How did Cc1noc(C)c1C(=O)N(C)C[C@@H]1OCc2ccccc2-c2c(n(C)c3ccccc23)C(=O)N([C@@H](C)CO)C[C@@H]1C do in these assays?
HIV Env fusion: 22.9[16.7 µM]; F508del corr: 1.2; PAX8 reporter: 22.6; GSIS activator: 7.4; EWS-Fli block: -16.8; PGC1a acetyl inh: 5.6

How did NC(=NCCCCCCN=C(N)/N=C(\N)Nc1ccc(Cl)cc1)/N=C(\N)Nc1ccc(Cl)cc1 do in these assays?
HIV Env fusion: 2.4; F508del corr: 11.5*!; PAX8 reporter: 98.0*!; GSIS activator: 9.2; EWS-Fli block: 6.3; PGC1a acetyl inh: -6.2

What do the screens show for `CCCC(=O)NC(c1cccs1)c1cc([N+](=O)[O-])c2cccnc2c1O` (stereo unspecified)?
HIV Env fusion: -2.9; PAX8 reporter: -3.3; GSIS activator: 2.7; EWS-Fli block: 22.6

Source: PubChem BioAssay (Broad Institute)
